The nature of assay [1]: CCTE_Shafer_MEA_acute_spike_number: CCTE's Neural Acute Assay for Total Number of Spikes, Shafer Lab (AID 2284008).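 As to AC50: curve fitted for decrease in spike count so AC50 reflects inhibitors.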 Summed up: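 Rat primary cortical neurons on 48-well MEA plates, DIV 13 or 15, at 37 C. 40 min baseline then 40 min with compound (0.03-40 uM); spikes detected at 8x rms noise, expressed as percent change from baseline.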
The nature of assay [2]: CCTE_Shafer_MEA_acute_firing_rate_mean: CCTE's Neural Acute Assay for Mean Firing Rate, Shafer Lab (AID 2284009).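 Also: analyzed for loss of signal so actives lower firing rate relative to DMSO.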 Put shortly:
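Percent change in well-mean firing rate was derived from extracellular spikes detected at 8x rms noise (300-5000 Hz band-pass) before and after a 40-min compound exposure. Cultures were primary rat cortical neurons, tested at 0.03-40 uM.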

Assay [3] is described as follows: CCTE_Harrill_HTTr_Viability_MCF7: CCTE's 6-hour Cell Viability Assessment for the High-Throughput Transcriptomics (HTTr) Platform, in MCF-7 cells cultured in DMEM + 10% fetal bovine serum, Harrill Lab (AID 2284010). Summed up:
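Membrane integrity was scored by high-content imaging of propidium iodide dye exclusion after a 6 h exposure across an eight-point dilution series. Data were fitted bidirectionally relative to DMSO as negative control and baseline.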

Assay [4] in a line: CCTE_Harrill_HTTr_Apoptosis_MCF7: CCTE's 6-hour Apoptosis Assessment for the High-Throughput Transcriptomics (HTTr) Platform, in MCF-7 cells cultured in DMEM + 10% fetal bovine serum, Harrill Lab (AID 2284011). Summed up:
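MCF-7 cells in DMEM + 10% FBS exposed 6 h to chemicals over an eight-point dilution series. Caspase-3/7 activation imaged by high-content CellEvent Green staining; fitted bidirectionally versus DMSO.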

Assay [5] is described as follows: CCTE_Harrill_HTTr_CellCount_MCF7: CCTE's Cell Proliferation Assessment for the High-Throughput Transcriptomics (HTTr) Platform, Harrill Lab (AID 2284012; active = hit-call score of the fitted dose curve at least 0.9, where 1 is the maximum;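 also: cells exposed to compound for six hours; intended direction is loss of nuclei count meaning fewer cells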). Summed up:
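MCF-7 cells were exposed for 6 h to an eight-point dilution series; Hoechst-labeled nuclei were counted by high content imaging. Curves were fitted bidirectionally against DMSO as negative control and baseline, with signal loss indicating reduced cell count.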

Assay [6] is described as follows: CCTE_Shafer_MEA_acute_burst_number: CCTE's Neural Acute Assay for Single-Electrode Bursts, Shafer Lab (AID 2284013). Summed up:
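Spontaneous network activity of primary rat cortical neurons was recorded extracellularly on microelectrode arrays at 37 C, with 40-min periods before and during exposure to 0.03-40 uM compound on DIV 13 or 15.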

Assay [7] has as its target Nucleoli Translocation, AR (gene 367) (UniProt P10275). The experiment in a line: UPITT_HCI_U2OS_AR_TIF2_Nucleoli_Antagonist: University of Pittsburgh U2OS Androgen Receptor-Transcriptional Intermediary Factor 2 (AR-TIF2) Antagonism High Content Imaging Assay for Nucleoli Translocation (AID 2283997; active = hit-call score of the fitted dose curve at least 0.9, where 1 is the maximum). Put shortly:
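Measured quantity was AR-RFP fluorescence localized to nucleoli in engineered U2OS cells also bearing TIF2-GFP, acquired on automated high-content imagers. Primary testing used 20 uM compound; actives were confirmed in triplicate wells.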

Assay [8] addresses Ratio of Nucleoli Translocation and Cytoplasm, AR (gene 367) (UniProt P10275). The experiment in a line: UPITT_HCI_U2OS_AR_TIF2_Nucleoli_Cytoplasm_Ratio_Agonist: University of Pittsburgh U2OS Androgen Receptor-Transcriptional Intermediary Factor 2 (AR-TIF2) Agonism High Content Imaging Assay for Ratio of Nucleoli Translocation and Cytoplasm (AID 2284000; active = hit-call score of the fitted dose curve at least 0.9, where 1 is the maximum;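 also: hits raise the red nucleolar to cytoplasm ratio above vehicle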). Put shortly: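 Read-out first: nucleolar-to-cytoplasm ratio of red (AR-RFP) signal, quantified by high-content imaging in U2OS cells co-expressing TIF2-GFP. Activity is scored as signal increase over DMSO. Single-point screening used 20 uM final (0.2% DMSO).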

Assay [9] is described as follows: CCTE_Simmons_MITO_inhib_resp_rate: CCTE's HepG2 Seahorse XF Respirometric Screening Assay at Inhibited Respiratory State [full ETC block], Simmons Lab (AID 2284006). As to conditions: actives raise or lower the signal. Put shortly:
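HepG2 cells on Seahorse XF96; oxygen consumption measured after test compound, then FCCP, then rotenone/antimycin A injections over 72 min. Test chemicals at 7 concentrations, 125 nM–100 uM final. OCR fitted bidirectionally versus DMSO.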

The nature of assay [10]: CCTE_Simmons_MITO_viability: CellTiter-Glo Viability Assessment for CCTE's HepG2 Seahorse XF Respirometric Screening Assay [post-hoc], Simmons Lab (AID 2284007; active = hit-call score of the fitted dose curve at least 0.9, where 1 is the maximum;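 as to AC50: cells exposed to chemical for 90 min before the ATP read; actives lower ATP signal relative to DMSO baseline meaning reduced viability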). Put shortly: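 HepG2 cells from the Seahorse XF respirometry run were exposed 90 min to a 7-point series, 125 nM–100 uM final, DMSO vehicle; ATP content then read by luciferase luminescence. Three biological replicates, technical singles; loss of signal fitted versus DMSO.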

The target in assay [11] is Nucleoli Translocation, AR (gene 367) (UniProt P10275). The experiment in a line: UPITT_HCI_U2OS_AR_TIF2_Nucleoli_Agonist: University of Pittsburgh U2OS Androgen Receptor-Transcriptional Intermediary Factor 2 (AR-TIF2) Agonism High Content Imaging Assay for Nucleoli Translocation (AID 2283998; active = hit-call score of the fitted dose curve at least 0.9, where 1 is the maximum). Summed up:
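U2OS cells expressing RFP-tagged human AR and GFP-tagged TIF2; red fluorescence in nucleoli quantified by high-content imaging. Primary screen at 20 uM final (0.2% DMSO); concentration-response 0.195–50 uM (0.5% DMSO), fitted upward versus DMSO.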

For assay [12], the target named is Ratio of Nucleoli Translocation and Cytoplasm, AR (gene 367) (UniProt P10275). The experiment in a line: UPITT_HCI_U2OS_AR_TIF2_Nucleoli_Cytoplasm_Ratio_Antagonist: University of Pittsburgh U2OS Androgen Receptor-Transcriptional Intermediary Factor 2 (AR-TIF2) Antagonism High Content Imaging Assay for Ratio of Nucleoli Translocation and Cytoplasm (AID 2283999; active = hit-call score of the fitted dose curve at least 0.9, where 1 is the maximum;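 also: antagonists lower the DHT-driven ratio of nucleolar to cytoplasmic red signal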). Summed up:
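U2OS cells expressing RFP-tagged human AR and GFP-tagged TIF2; compounds tested at 20 uM final (0.2% DMSO) in primary screen, 0.195–50 uM (0.5% DMSO) for concentration response. Readout: nucleolar-to-cytoplasmic red fluorescence ratio by high-content imaging, fitted relative to DHT.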

The test system of the next assay is DIO1 (gene 1733). The experiment in a line: CCTE_GLTED_hDIO1: CCTE's human Deiodinase 1 (DIO1) Inhibition Assay, Great Lakes Toxicology and Ecology Division (GLTED) Lab (AID 2283987; active = hit-call score of the fitted dose curve at least 0.9, where 1 is the maximum;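 also: isolated human DIO1 enzyme in a cell-free setup rather than cells; enzyme activity read as free iodide liberated from substrate via Sandell-Kolthoff colorimetry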). Summed up: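 Cell-free human DIO1 enzyme incubated 3 h with test chemical; iodide freed from substrate then measured by Sandell-Kolthoff absorbance. Run in triplicate; loss of signal relative to DMSO taken as inhibition.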

Results filed as inconclusive are left out. Calls of active or inactive are those of the source. The calls were made as follows, unless noted: active = hit-call score of the fitted dose curve at least 0.9, where 1 is the maximum; inactive = score below 0.9.

Chain of Ratio of Nucleoli Translocation and Cytoplasm, AR (gene 367) (P10275 whole entry, looked up): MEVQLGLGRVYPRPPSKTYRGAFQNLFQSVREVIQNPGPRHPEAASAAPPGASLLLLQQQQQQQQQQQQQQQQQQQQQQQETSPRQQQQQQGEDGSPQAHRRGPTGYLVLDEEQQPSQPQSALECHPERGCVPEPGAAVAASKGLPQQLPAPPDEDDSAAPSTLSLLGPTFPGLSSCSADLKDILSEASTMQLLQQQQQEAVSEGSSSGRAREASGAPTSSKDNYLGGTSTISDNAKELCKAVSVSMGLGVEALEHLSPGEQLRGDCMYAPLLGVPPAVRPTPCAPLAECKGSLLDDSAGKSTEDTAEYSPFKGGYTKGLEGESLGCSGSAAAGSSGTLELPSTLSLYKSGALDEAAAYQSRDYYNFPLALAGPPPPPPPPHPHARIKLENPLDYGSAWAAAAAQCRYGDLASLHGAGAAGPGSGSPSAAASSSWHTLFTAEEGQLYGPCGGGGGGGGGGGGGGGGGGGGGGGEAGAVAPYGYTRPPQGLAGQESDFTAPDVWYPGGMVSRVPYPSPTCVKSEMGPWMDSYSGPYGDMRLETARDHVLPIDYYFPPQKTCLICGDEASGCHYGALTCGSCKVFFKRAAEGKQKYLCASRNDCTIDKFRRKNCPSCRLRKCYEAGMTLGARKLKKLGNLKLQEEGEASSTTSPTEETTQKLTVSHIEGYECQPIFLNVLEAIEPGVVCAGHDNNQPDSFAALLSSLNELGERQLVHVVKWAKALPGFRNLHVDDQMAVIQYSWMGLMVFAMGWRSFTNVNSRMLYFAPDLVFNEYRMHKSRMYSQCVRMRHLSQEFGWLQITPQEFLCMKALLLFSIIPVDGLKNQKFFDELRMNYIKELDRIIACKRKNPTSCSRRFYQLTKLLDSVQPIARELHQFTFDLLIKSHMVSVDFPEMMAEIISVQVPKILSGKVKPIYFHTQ
Chain of Nucleoli Translocation, AR (gene 367) (P10275 whole entry, looked up): as above

For `c1ccc(C(O[C@@H]2CCCN(CCc3ccc4c(c3)OCO4)C2)c2ccccc2)cc1`, the call in assay [1], in assay [2], in assay [3], in [4], in assay [5] and in assay [6] was inactive.

Take `Cc1nc(-c2ccccn2)ncc1C(=O)Nn1cc(C)c2cc(F)ccc21`: the compound was called inactive in assay [7], in [8], in assay [3], in [4] and in [5].

As for `O=C(O)c1cccc(C[C@@H]2COc3ccc(OCc4nc5cc(F)ccc5s4)cc3[C@@H]2O)c1`, the compound was classed as inactive in assay [9], in assay [10], in assay [3] and in [4].

For `CCCCCCCC/C=C\CCCCCCCC(=O)OC[C@@H](O)[C@H]1OC[C@H](O)[C@H]1O`, the compound was called inactive in assay [1], in assay [2], in assay [3], in assay [4], in [5] and in [6].

The AC50 is the concentration giving half of the maximal activity seen. On to `c1ccc2cc3ccccc3cc2c1`, for which the figures for the AC50 in assay [1], in assay [2] and in assay [6] were 0.003 µM (active), 0.003 µM (active) and 0.0075 µM (active), respectively. Moreover, the result in assay [3] and in [4] was inactive.

As to `CCN(CC)C(=S)SSC(=S)N(CC)CC`, the AC50 in assay [7] is 19.8 µM (active); in assay [11], 50 µM (active); in assay [12], 11.7 µM (active); in assay [8] it was 64.4 µM (active). Besides, the compound was classed as inactive in assay [9], in [10], in [3], in assay [4] and in assay [5].

Consider `CCc1ccc(O)c(C(C)(C)C)c1`, for which the call in assay [9], in [10], in [3], in [4] and in assay [5] was inactive. Further, the figures for the AC50 in [1], in assay [2] and in assay [6] were 0.679 µM (active), 0.672 µM (active) and 1.03 µM (active), respectively.

Take `CC(C)c1nnc2ccc(-c3ocnc3-c3cc(F)ccc3F)cn12`: the compound was called inactive in assay [9], in assay [3] and in assay [4]. Moreover, the concentration at half-maximal activity (AC50) in [10] was 50 µM (active).

For `CCCCCCCCCCCCCCCCOS(=O)(=O)O`, in the assay on DIO1 (gene 1733), the half-maximal activity concentration (AC50) was 44.5 µM (active). In addition, the outcome in assay [7], in assay [3] and in assay [4] was inactive.

As for `O=C(NO)C1(NS(=O)(=O)c2ccc(Oc3ccc(F)cc3)cc2)CCOCC1`, the compound was classed as inactive in assay [9], in assay [10], in assay [3], in [4] and in assay [5].

With `O=C1CN(N=Cc2ccc([N+](=O)[O-])o2)C(=O)N1`, in assay [9], the AC50 is 46.8 µM (active). Moreover, the compound was classed as inactive in assay [10], in assay [3], in assay [4] and in [5].

Consider `COc1cc2c(c(OC)c1OC)-c1ccc(OC)c(=O)cc1[C@@H](NC(C)=O)CC2`, for which the outcome in assay [7], in [11], in assay [12], in assay [8], in assay [1] and in [2] was inactive. Further, the outcome in assay [3], in assay [4] and in assay [5] was inactive. In addition, the AC50 in assay [6] is 34 µM (active).

On to `O=S(=O)(O)c1ccc(N=Nc2c(O)ccc3cc(S(=O)(=O)O)ccc23)cc1`, for which the result in [1], in [2], in [3], in assay [4], in assay [5] and in [6] was inactive.

Values taken from PubChem BioAssay (EPA / NIEHS).
